This is a sample that favours compounds with a hit; in the whole collection about 6.1% have one here.
D3 antag: antagonists of human D3 dopamine receptor; D3R cells, DiscoveRx beta-arrestin luminescence, antagonist mode; stronger effect = lower value; max response, negative = inhibition, %; 2.5% of 360,000 active; AID 652054; in the data active = max response below about -50%; inconclusive = no clear call, values can overlap the other calls; also: % is scaled to controls: 0 for no effect and ±100 for the full control effect
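Cells plated overnight at 1500 cells/well, then exposed to library compounds with dopamine controls for 90 minutes at 37 degrees C. DiscoveRx reagent added for 30–60 minutes at room temperature; luminescence read, quantitative HTS format.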
D1 ag: agonists of human D1 dopamine receptor; HEK293 T-REx D1 cells, calcium flux, agonist mode; P21728; activation, % at 2 µM; 1% of 360,000 active; in the data active = activation above about 30%; also: 0% is about no effect
Target sequence (P21728 whole entry, looked up): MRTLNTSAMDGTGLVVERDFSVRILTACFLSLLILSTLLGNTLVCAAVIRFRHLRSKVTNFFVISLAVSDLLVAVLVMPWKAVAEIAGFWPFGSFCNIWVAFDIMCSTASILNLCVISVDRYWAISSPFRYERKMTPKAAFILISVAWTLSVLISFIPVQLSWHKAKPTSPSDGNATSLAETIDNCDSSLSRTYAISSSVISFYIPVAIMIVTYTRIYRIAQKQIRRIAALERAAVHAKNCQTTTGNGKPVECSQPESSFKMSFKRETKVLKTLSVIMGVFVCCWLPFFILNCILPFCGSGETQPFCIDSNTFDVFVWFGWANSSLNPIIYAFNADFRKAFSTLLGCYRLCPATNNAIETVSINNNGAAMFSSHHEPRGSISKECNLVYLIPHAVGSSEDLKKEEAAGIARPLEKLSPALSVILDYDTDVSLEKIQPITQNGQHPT
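Agonism was scored from calcium flux recorded over 180 s (1 read/s) after pintool compound addition, following a 10-cycle baseline. Cells were inducible force-coupled HEK293 TREx D1, plated overnight at 30 C and loaded with no-wash calcium dye.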
D1 antag: antagonists of human D1 dopamine receptor; P21728; HEK293 TREx D1 cells, calcium flux, dopamine EC80; stronger effect = lower value; activity change, negative = inhibition, % at 10 µM; 3.2% of 360,000 active; AID 504652; in the data active = activity change below about -30%; also: % is scaled to controls: 0 for no effect and ±100 for the full control effect
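Antagonism measured as reduced calcium response to an EC80 dopamine addition following 180 s compound pre-read; cells were inducible HEK293 Trex D1 plated overnight at 30 C, read kinetically at 1 cycle/sec.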
D1 potentiator: enhances dopamine response at the human D1 receptor | 0.036% of 360,000 active | P21728 | HEK293 TREx D1 cells, calcium flux, dopamine EC20 potentiation | potentiation, % at 10 µM; in the data active = potentiation above about 30%; also: 0% is about no effect
ERG-DNA inh: ERG Ets/DNA interaction inhibition; fluorescence polarization, His-ERG Ets domain / labelled DNA; Potency, µM (titrated, usually from 76.9 µM), without a hit: top-dose FP activity, negative = inhibition, hits mostly inhibitors; 0.028% of 370,000 active; active = well fitted inhibition curve with a large enough effect in the polarisation, with a control signal flat; inconclusive = small, poorly fitted or top-dose-only effect, or effect the other way, or a change in a side signal; inactive = no such curve, though single readings can be large or run the other way; the % refers to the polarisation;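 also: polarization taken with two DNA probes labelled with fluorescein and Texas red; potency is read from the fitted curve at half-maximal effect; % of control where 0% means no effect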
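His-tagged ERG Ets domain (1 uM in the protein solution; 300mM KCl, 50mM Tris-HCl, 1mM EDTA, 1mM DTT, pH 7.5) received compound, then a probe mix of 5 nM fluorescein-DNA and 100nM Texas-615-DNA. Fluorescence polarization was read for both dyes.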
D3 ag: agonists of human D3 dopamine receptor; AID 652048; D3R DiscoveRx beta-arrestin cells, luminescence, 90 min; max activation, %; P35462; 0.58% of 410,000 active; in the data active = max activation above about 30%; also: 0% is about no effect
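Cells at 1500/well, incubated overnight, then treated with pinned compounds (dopamine as control) for 90 min at 37 degrees C. DiscoveRx reagent added for 30 - 60 minutes at room temperature; luminescence read.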
Active calls of the source: *; ? = inconclusive; · = no result given.

SMILES | D3 antag | D1 ag | D1 antag | D1 potentiator | ERG-DNA inh | D3 ag
CCCCc1ccc(S(=O)(=O)NCCc2ccncc2)cc1 | 0 | 9 | -45* | -5 | 7% | -5
Cc1ccc(SC[C@H](c2ccccc2)N2CCN(C)CCC2=O)cc1 | 4 | 5 | 3 | -2 | 20% | -14
COc1ccc(NS(=O)(=O)c2ccc(S(=O)(=O)N3CCCC3)cc2)cc1 | -11 | 17 | · | -3 | -6% | -5
O=C(Cn1c(=O)n(-c2ccc(F)cc2)c(=O)c2sccc21)NC1CCCCC1 | 18 | 1 | -61* | -3 | 11% | 6
CCOC(=O)C1CCN(CCCSc2ccc(C)cc2)CC1 | -87* | · | · | · | -10% | -21
O=c1[nH]c2ccc([N+](=O)[O-])cc2[nH]1 | 3 | · | · | · | -3% | -12
CCOC(=O)c1sc2nc(C)nc(Nc3ccc(OC)cc3)c2c1C | 13 | 2 | -30* | -1 | -3% | 6
CCOc1cccc(C(=O)N(Cc2ccc(F)cc2)C2CCS(=O)(=O)C2)c1 (stereo not given) | 22 | -4 | -10 | 1 | 2% | 38*
C[C@H](NC(=O)c1ccccc1Cl)C(=O)OCC(=O)NNC(=O)c1cccs1 | -55* | 6 | 6 | 2 | 23% | -15
Cc1ccc(C(=O)NCCn2ccc3ccccc32)cc1[N+](=O)[O-] | 4 | 2 | -2 | -1 | 0% | 6
CCOc1ccc(-n2c(SCC(=O)N3CCOCC3)nc3c([nH]c4ccccc43)c2=O)cc1 | · | 0 | 3 | 0 | -8% | -12
O=C(Cc1ccccc1)Nc1ccccc1N1CCOCC1 | -52* | 3 | -1 | -8 | -11% | 5
Cc1ccc(C(=O)N/N=C/C=C/c2ccccc2)cc1 | -21 | 8 | -36* | -1 | -2% | -14
CC(C)(C)c1ccc(C(=O)NCc2cccnc2)cc1 | -10 | 3 | -11 | -6 | -3% | -1
Cc1ccc(-c2cc(C(=O)NC3=NCCS3)c3ccccc3n2)cc1C | -8 | 2 | -5 | 4 | 46% | -11
CCCCn1c(-c2ccc(C)cc2)c(C)n2c3c(=O)n(C)c(=O)n(C)c3nc12 | · | 3 | -21 | -2 | -8% | 7
CCc1ccccc1N(C)C(=O)c1cnc(N2CCOCC2)c2ccccc12 | · | 0 | -13 | -3 | -2% | 5
COc1cc(CNC2CCCC2)cc(Cl)c1OCc1ccc(F)cc1 | 59 | 32* | 4 | -6 | 4% | 3
COc1ccc(Cc2nnc(C(=O)NCCCN3CCN(c4ccccc4F)CC3)o2)cc1OC | · | 4 | -6 | -3 | -1% | 5
Cn1cc2c(=O)n(/N=C/c3ccccc3)cnc2n1 | 10 | 3 | -4 | -2 | ? | 0
N#CC1=C(N)Oc2ccc3ccc(O)cc3c2C1c1cccnc1 (stereo not given) | -16 | 1 | -76* | -7 | · | 3
Cc1cc(C)nc(NC(=O)/C=C/c2ccc3c(c2)OCO3)c1 | 3 | 4 | 52 | 14 | -2% | -11
CN1CCN(CCOC2Cc3ccccc3Sc3ccc(Cl)cc32)CC1 (stereo not given) | -63* | 29 | -66* | -21 | · | -8
Cc1ccc(NC(=O)c2ccccc2NS(=O)(=O)c2ccc(F)cc2)cc1S(=O)(=O)N1CCCCC1 | 6 | 28 | -28 | -4 | 2% | 1
FC(F)(F)c1cc(Cl)c2nnc(-c3ccccn3)n2c1 | 11 | 1 | -8 | 2 | 11% | 1
O=C(CCc1nnc(-c2ccc(-c3ccccc3)cc2)o1)N1CCCCC1 | 31 | 8 | -7 | -7 | 2% | 32*
CC(C)c1ccc(OCc2ccc(C(=O)N3CCCC3)o2)cc1 | -8 | 70* | -34* | · | 17% | 3

Compound activity deposited in PubChem by National Center for Advancing Translational Sciences (NCATS).
